Screens: PubChem, several laboratories
Most compounds without a hit are left out; they make up all but 3.4% or so of the library.
EBV LMP1 NFkB: inhibitors of Epstein-Barr LMP1-induced NF-kappaB reporter | inhibition, % at 12.5 µM | LMP1-induced NF-kappaB luciferase reporter cells, luminescence | AID 504558 | hit rate 0.69% among 350,000; in the data active = inhibition above about 41%
Shn3 inh set2: inhibitors of Schnurri-3 3'UTR reporter in osteoblasts | inhibition, % at 12.5 µM | Clone20 osteoblast Shn3 3'UTR firefly luciferase, 24 h | hit rate 0.52% among 360,000 | AID 588674;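 active = mean inhibition of at least 75% with every replicate also reaching 75%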
HIF-2a block: blocks HIF-2a reporter activity; 786-0 RCC cells HIF-2a reporter, luciferase luminescence, overnight; inhibition, % at 18.8 µM; hit rate 0.72% among 360,000; AID 624352;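 active = inhibition of the luminescence signal of 40% or more relative to plate controls, in a single-dose primary screen at 18.75 µM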
TWEAK-Fn14 inh: blocks TWEAK-Fn14 interaction in a reporter cell assay; TWEAK-stimulated Fn14 reporter cells, luciferase luminescence, 8 h; inhibition, % at 10 µM; hit rate 2% among 360,000; AID 1159606; in the data active = inhibition above about 50%
TROY signal inh: TROY signaling inhibition | Q293 LMP1-TROYcd NF-kB luciferase reporter, 4 h | inhibition, % at 10 µM | hit rate 0.98% among 360,000 | AID 1347056;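 active = compounds whose plate-normalised and pattern-corrected inhibition of the luciferase reporter signal at the single screening dose is 50% or more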
MITF TRPM1 inh: reduces MITF-dependent TRPM1 promoter luciferase signal; SK-MEL-5 TRPM1 promoter luciferase, 24 h; inhibition, % at 12.5 µM; hit rate 0.83% among 330,000; AID 488899;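 active = mean inhibition across replicates of 60% or more, whatever share of single replicates reaches that level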
Numbers stand for hits; i = inactive; ? = inconclusive; nt = no result given.

SMILES	EBV LMP1 NFkB	Shn3 inh set2	HIF-2a block	TWEAK-Fn14 inh	TROY signal inh	MITF TRPM1 inh
COc1ccc(N=Nc2ccc(O)c3ncccc23)cc1	?	91.0	i	i	i	68.8
O=C(O)c1ccc(N/N=C/c2cccc3cccnc23)cc1	i	i	i	61	i	i
CCNC(=O)N(CC)C[C@H]1N[C@@](Cc2ccccc2)(C(=O)OC)[C@H]2C(=O)N(C)C(=O)[C@@H]12	64.6	i	i	i	i	i
COc1ccc(-c2csc(NC(=O)c3ccc(OCC(=O)N4CCOCC4)c(OC)c3)n2)cc1OC	i	i	i	81	71	i
CC(C)(C)OC(=O)NCc1ccc(CNC(=O)c2[nH]cnc2C(=O)NC2CCN(C(=O)OC(C)(C)C)CC2)cc1	i	i	i	56.6	i	i
Cn1c(=O)oc2cc(S(=O)(=O)Nc3ccc4c(c3)OCCO4)ccc21	i	i	i	65.5	i	i
CC(=O)c1c(C)[nH]c(C(=O)CSc2nnc(-c3ccccc3)o2)c1C	i	i	i	96	i	i
COc1ccc(S(=O)(=O)NCCc2csc(-c3cccnc3)n2)cc1	77.5	i	i	i	i	i
COc1cc(C(=O)N/N=c2/sc3ccccc3n2C)cc(OC)c1OC	i	i	i	i	i	i
CCCCN(C)CC(O)Cn1cc(/C=C/C(=O)c2cccs2)c2ccccc21 (stereo not drawn)	i	i	i	i	i	90.4
COC(=O)c1ccc(C(=O)NC2CCCc3c2cnn3-c2ccccc2F)nc1 (stereo not drawn)	i	i	i	i	i	i
Cc1ccc(NC2=Nc3ccccc3CS2)cc1	i	i	i	74	i	i
Cc1c(C(=O)NCc2ccc3c(c2)OCCO3)sc(=O)n1Cc1ccccc1C(F)(F)F	nt	i	i	i	i	nt
CCCCOc1ccc(C(=O)OCC(=O)N2CCOCC2)cc1	i	i	i	i	i	i
CCOC(=O)c1ccc(NC(=O)c2nc(S(=O)(=O)Cc3ccccc3)ncc2Cl)cc1	i	96	89	62	63	78
CSc1ccc(Cn2c(C)c(C(=O)NCc3ccc(Cl)c(Cl)c3)sc2=O)cc1	nt	i	i	i	i	nt
Cc1ccc(OCC(=O)NCCCNC(=O)c2ccccn2)cc1	i	i	i	i	i	i
C=CC[n+]1c(-c2ccccc2)csc1NC(C)(C)C	i	i	i	i	i	i
COC(=O)c1ccc(-c2nc(-c3cccs3)no2)cc1	i	i	i	92	64	nt
CCc1ccccc1NC(=O)N1CCc2ccccc2C1	i	i	i	i	i	i
CC(C1CC1)N(Cc1ccccc1)C(=S)Nc1ccccc1Cl (stereo not drawn)	i	i	i	i	86	i
Cc1nc(-c2ccc(C(=O)Nc3cccc(Br)c3)cc2)cs1	i	i	i	66.0	i	i
COc1ccc(S(=O)(=O)N(CC(=O)NC2CCCCC2)c2ccc(F)cc2)cc1	i	i	i	i	i	i
c1ccc2c(C3=NNC(=NC4CC4)SC3)c[nH]c2c1	i	i	i	78.2	i	i
N=c1c2c(n(Cc3ccc(Cl)cc3)c3c1CCC3)CCC2	i	i	i	i	i	64
O=C(Nc1ncnc2c1C(c1ccccc1)c1c(ccc3ccccc13)O2)c1ccccc1 (stereo not drawn)	i	i	i	54	i	i
CCCCn1c(N)c(N(CC(C)C)C(=O)c2ccc(OCc3c(C)noc3C)cc2)c(=O)[nH]c1=O	i	i	i	i	i	i
CCCCC[C@@H](/C=C/C1C(=O)C=C[C@H]1C/C=C\CCCC(=O)OC)OC(C)=O (stereo partly drawn)	i	i	i	90.7	i	67.6
COCC(C)NC(=O)CCS(=O)(=O)c1nc(-c2ccc(OC)cc2)cc(C(F)(F)F)n1 (stereo not drawn)	i	i	94	86	i	i
O=C(COC(=O)c1cc(S(=O)(=O)Nc2ccccc2Cl)ccc1O)Nc1nc2ccccc2s1	i	i	i	i	60	i
